Reference: PubChem BioAssay (NCATS)
Results filed as inconclusive are left out. Values without a mark were called inactive. Calls follow the shape of the dose curve; as a rule, active = well fitted cell-killing curve with a large enough effect; inconclusive = small, poorly fitted or top-dose-only effect; inactive = flat fitted curve, though single readings scatter.

assay: qHTS of pediatric cancer cell lines to identify multiple opportunities for drug repurposing: Primary screen for control Hh wild type fibroblast cells (AID 1347106); conditions: Hh wild-type fibroblast viability, CellTiter-Glo luminescence, 48 h; series mostly up to 46 µM; activity change, negative = cytotoxic: at the top concentration;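 also: a drop in luminescence marks cytotoxicity and a rise apparent proliferation; nearly all actives have a fitted effect of over 55% in size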
Outline: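 Cells (500-1,000/well) in growth media were settled 5 h at 37 degrees C, then given compounds for 48 h. Viability was read as CellTiter-Glo luminescence. Primary runs used MIPE at 11 points (0.78 nM-46 µM) and NPC at 8 points (0.59 nM-46 µM); follow-ups used 11 points.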
% is scaled to controls: 0 for no effect and ±100 for the full control effect.

| Structure (SMILES) | activity change, negative = cytotoxic |
| --- | --- |
| Cn1c(=O)c2c(ncn2CC(=O)O)n(C)c1=O | 11.2% |
| O=[N+]([O-])c1nccn1CO[C@@H](CO)[C@H](O)CO | -3.34% |
| CC(=O)OCC(=O)Nc1cc(C#N)cc(NC(=O)COC(C)=O)c1Cl | 5.28% |
| CC1(C)O[C@@H]2C[C@H]3[C@@H]4C[C@H](F)C5=CC(=O)C=C[C@]5(C)[C@@]4(F)[C@@H](O)C[C@]3(C)[C@]2(C(=O)CO)O1 | -1.23% |
| CCCC(=O)Nc1ccc(O)c(C(C)=O)c1 | 12.1% |
| O=[N+]([O-])c1cncn1CCN1CCOCC1 | 18.9% |
| CCOc1ncc(F)c(=O)[nH]1 | 1.99% |
| CCc1cc(S(=O)(=O)O)c2cc(C(C)C)cccc1-2 | -2.78% |
| Cc1ccccc1N1CCN(CCc2nnc3n2CCCC3)CC1 | 6.57% |
| CN1C(=O)c2ccccc2C1=O | 4.84% [at 92.7 µM] |
| Nc1nnnn1-c1ccccc1 | 1.13% |
| CCOC(=O)c1ccc(NC(=O)CN2CCCCC2)cc1 | 9.49% |
| Brc1ccccc1-c1ccccc1 | 0.683% [at 92.7 µM] |
| CCNC(=O)NCCCOc1cccc(CN2CCCCC2)c1 | -8.81% |
| CO/N=C(/C(=O)N[C@@H]1C(=O)N2C(C(=O)OCOC(=O)C(C)(C)C)=C(C)CS[C@H]12)c1csc(N)n1 | -4.04% |
| Cc1c(N)cccc1C(F)(F)F | 0.452% |
| OC[C@]1(O)OC[C@@H](O)[C@H](O)[C@@H]1O | 4.89% |
| COC(=O)c1cc(Cl)ccc1OC | 6.96% |
| CCCc1ncc(C(=O)O)s1 | 9.72% |

| Structure (SMILES) | activity change, negative = cytotoxic |
| --- | --- |
| CCOc1ccc(NS(=O)(=O)c2ccc(N)cc2)nn1 | 13% |
| CCCc1c2oc(C(=O)O)cc(=O)c2cc2c(=O)cc(C(=O)O)n(CC)c12 | 12.4% |
| O=C(O)Cn1cnnn1 | 6.99% |
| COc1cc(OC)nc(O[C@H](C(=O)O)C(OC)(c2ccccc2)c2ccccc2)n1 | 1.62% |
| CCCCCCCCCCCCCCCCCCN(C)C | -1.8% |
| C=C(C)C(=O)OCC(O)CO (stereo not drawn) | -2.8% |
| CNC(=O)c1c(I)c(NC(C)=O)c(I)c(C(=O)O)c1I | 6.77% |
| Cc1nc([N+](=O)[O-])cn1-c1ccc([N+](=O)[O-])cc1 | 6.62% |
| O=C(CCCCCCCCC#CI)Oc1ccccc1 | 5.6% |
| C=CC[N+]1([C@H]2C[C@H]3[C@@H]4CC[C@H]5C[C@H](OC(C)=O)[C@@H](N6CCCCC6)C[C@]5(C)[C@H]4CC[C@]3(C)[C@H]2OC(=O)CC)CCCCC1 | 6.26% |
| CO/N=C(/C(=O)N[C@@H]1C(=O)N2C(C(=O)[O-])=C(C[n+]3ccn4ncccc43)CS[C@H]12)c1nsc(N)n1 | 2.44% |
| C/C(=N\O)[C@@H](C)NCC(C)(C)CN[C@H](C)/C(C)=N/O | -2.56% |
| CNC[C@H](O)[C@@H](O)[C@H](O)[C@H](O)CO | -4.48% |
| COc1ccc(CCC(C)=O)cc1 | 5.66% |
| Cc1ccccc1C(=O)N1CC/C(=N\OS(=O)(=O)O)c2ccc(Cl)cc21 | 12% |
| CCn1ccc(NS(=O)(=O)c2ccc(N)cc2)nc1=O | 4.81% |
| O=C(O)/C=C(\CC(=O)O)C(=O)O | 13.9% |
| [O-][n+]1cccc(/C(Cl)=N/OC[C@@H](O)CN2CCCCC2)c1 | 4.63% |
| CC1CC(=O)NN=C1c1ccc(NCC(C)(C)NCC(O)COc2cc(Cl)ccc2C#N)cc1 (stereo not drawn) | 6.44% |
